# The panel holds about 79,000 compounds, 15% with a hit somewhere; the sample as a whole holds those more often. Active and inactive are the calls of the source. No stated cut-off is given here; in the data, active means growth inhibition above about 70%; inactive means the rest.
# Test: NCI Yeast Anticancer Drug Screen. Data for the sgs1 mgt1 strain (AID 161);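 further: 0% = growth of cultures given vehicle only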
# Conditions: S. cerevisiae sgs1 mgt1 strain, at 50.0 µM, stronger effect = higher value
# Procedure, shortened: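 Yeast cells carrying a defined DNA-repair defect were exposed to test compounds. Growth inhibition was measured relative to vehicle-treated controls.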
row,SMILES,growth inhibition
1,CC1(c2ccccc2)CCC(=O)NC1=O (stereo unspecified),14.6% (inactive)
2,C(#Cc1ccccc1)c1ccccc1.[C-]#[O+].[C-]#[O+].[C-]#[O+].[C-]#[O+].[C-]#[O+].[C-]#[O+].[Co].[Co],42.4% (inactive)
3,CCN1CCC(OC(=O)c2ccccc2)(c2nccc3ccccc23)CC1,7.05% (inactive)
4,COC(=O)c1ccccc1NP(=O)(O)Oc1ccccc1 (tested in a mixture with another compound),11.5% (inactive)
5,O=C1NN(c2ccccc2)C(=O)C1c1ccccc1 (stereo unspecified),17.4% (inactive)
6,COc1ccc2c3c1OC1C(C)(O)C(O)CC4C(C2)N(C)CCC341 (stereo unspecified),-16.2% (inactive)
7,CN1CCc2c([nH]c3ccccc23)C1,20.6% (inactive)
8,CC(C)C1CN1CC(O)Cn1ccnc1[N+](=O)[O-] (stereo unspecified),-19.1% (inactive)
9,O=C(Oc1cc(Cl)c(S(=O)(=O)F)cc1Cl)c1ccccc1Cl,97.1% (active)
10,COC(=O)C1(C(=O)OC)Cc2ccc(C)cc2C2=C1C(=O)c1ccccc1C2=O,5.5% (inactive)
11,CCC1=C(CC2NCCc3cc(OC)c(OC)cc32)CC2c3ccccc3CCN2C1 (stereo unspecified),-42.7% (inactive)
12,NP(=S)(Oc1ccc(Cl)cc1)Oc1ccc(Cl)cc1,97.7% (active)
13,O=C1/C(=C\c2ccccc2)N2CCC1CC2,-1.65% (inactive)
14,NC(C(=O)[O-])C(=O)[O-].NC1CCCCC1N.[Pt+4],5.75% (inactive)
15,CN(C)CCN=C(N)N[N+](=O)[O-],-15.4% (inactive)
16,CC(C)CCC1(CC[N+](C)(C)C)C(=O)NC(=O)NC1=O,6.15% (inactive)

# Reference: PubChem BioAssay (NCI)
